Bioassay records (PubChem BioAssay)
Shown are actives, neighbours in structure and some others; about 9.4% of the full set was active somewhere.
Pf growth 48h – P. falciparum growth inhibition at 48 hours (one generation); P. falciparum luciferase growth in erythrocytes, 48 h; Potency, µM (series often up to 28.7 µM), for inactives: at the top dose activity change, negative = inhibition, hits mostly inhibitors; 5.9% of 310,000 active; AID 504832; also: % is scaled to controls: 0 for no effect and ±100 for the full control effect
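Erythrocytes infected with P. falciparum carrying an integrated firefly luciferase reporter (2% hematocrit, 0.1% parasitemia final) were exposed to compounds in RPMI 1640 with 0.5% Albumax at 37 C, 5% CO2. Growth inhibition was scored as reduced luminescence.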
SARS PLP yeast – SARS-CoV PLP inhibition in yeast; AID 485353; 0.19% of 330,000 active; Potency, µM (titrated, usually from 32.9 µM), for the others: top-dose activity, positive = growth rescue, actives largely listed as activators; S. cerevisiae expressing SARS-CoV PLpro, growth rescue; calls by dose curve; also: 0% is about no effect; nearly all actives have a fitted effect of over 55% in size
AMA1-RON2 inh – disrupts binding of P. falciparum AMA1 to RON2. AlphaScreen AMA1-biotinylated RON2 peptide binding. Potency, µM (top dose mostly 58.2 µM), for inactives: at the top dose activity change, negative = inhibition, most hits filed as inhibitors. 0.2% of 360,000 active. AID 720542;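 also: 0% = vehicle wells and -100% = peptide control; nearly all actives have a fitted effect of over 45% in size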
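AMA1 (3D7) with his tag at 25 nM final met compounds first, then biotinylated RON2 peptide at 25 nM; detection used donor plus acceptor beads, 10 µg/mL apiece, read by AlphaScreen after 30 min at room temperature.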
Pf growth 96h – P. falciparum growth inhibition at 96 hour, primary screen for plastid delayed-death inhibitors | AID 504834 | P. falciparum luciferase reporter growth, 96 h | 6.9% of 320,000 active | Potency, µM (doses to about 28.7 µM), for the others: top-dose activity change, negative = inhibition, usual class: inhibitors; also: % is scaled to controls: 0 for no effect and ±100 for the full control effect
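Luminescence readout: decreased luciferase signal marks inhibited growth of reporter-expressing P. falciparum in infected red cells (2% hematocrit, 0.05% parasitemia final), exposed to compound two generations (96 h, 37 C, 5% CO2).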
Numbers without * were called inactive; ? = inconclusive; nt = no result shown; [ ] = remark or other dose. Unless noted, calls follow the shape of the dose curve; as a rule, active = well fitted curve in the direction sought with a large enough effect; inconclusive = small, poorly fitted or top-dose-only effect, or another doubt; inactive = no such curve, though single readings can be large; an effect the other way counts as inactive or inconclusive. Potency is read from the fitted curve at half-maximal effect.

SMILES	Pf growth 48h	SARS PLP yeast	AMA1-RON2 inh	Pf growth 96h
CCC(C)(C)NC(=O)C(c1ccc(C)cc1)N(CC1CCCO1)C(=O)CCC(=O)Nc1ccccn1 (stereo not drawn)	?	1%	-6%	12µM*
CCCn1c2ccccc2c2cnn(CC(=O)NCCCN3CCCC(C)C3)c(=O)c21 (stereo not drawn)	-13%	0%	2%	15µM*
CC(=O)c1c(C)[nH]c(C(=O)N2CCN(C(=O)c3ccco3)CC2)c1C	0%	-3%	-4%	?
COc1ccc(/C=C/C(=O)NC(=S)N2CCN(c3ccccc3OC)CC2)cc1	-11%	0%	84%	-24%
CC[C@@H](C)[C@H](NC(=O)OCc1ccccc1)c1nnc([C@@H](NC(=O)OCc2ccccc2)[C@@H](C)CC)o1	10µM*	0%	52%	10µM*
CCOC(=O)C1=C(O)C(=O)N(c2ccc(S(N)(=O)=O)cc2)C1c1ccc(OC)cc1OC (stereo not drawn)	-4%	1%	-5%	5%[5.75 µM]
COc1ccc(CN2CCc3ccccc3C2)c(OC)c1	27%	-2%	-8%	-20%
COc1ccc(C2=NOC(C(=O)Nc3ccc(C)cc3)C2)cc1OC (stereo not drawn)	nt	-5%	-4%	-3%
COc1ccc(C(NC(=O)N2CC(C)OC(C)C2)C(Cl)(Cl)Cl)cc1F (stereo not drawn)	13µM*	26%	-1%	3.3µM*
CC(Oc1ccc(Br)cc1)C(=O)Nc1cc(S(=O)(=O)N2CCOCC2)ccc1N1CCCC1 (stereo not drawn)	?	3%	-7%	13µM*
CC1(C)N=C(N)N=C(N)N1c1cccc(CN)c1	0.83µM*	3%	9%	0.93µM*
CCOc1cccc2cc(-c3csc(NC(=O)CCC(=O)N4CCC(C)CC4)n3)c(=O)oc12	nt	3%	1%	14%
Cc1onc(-c2ccccc2Cl)c1C(=O)Nc1ccc(N2CCOCC2)cc1	?	-6%	-12%	?
CC(C)(C)OC(=O)N[C@@H](CCCCNC(=O)OCc1ccccc1)c1nnc([C@H](CCCCNC(=O)OCc2ccccc2)NC(=O)OC(C)(C)C)o1	?	0%	45%	2.6µM*
C[C@H](NC(=O)N1CCn2c1nc1ccccc12)C(=O)NCc1ccc(F)cc1	31%	-5%	93%	22%
O=C(CCn1c(=O)sc2ccccc21)NCCN1CCOCC1	nt	nt	-6%	nt
COCCNC(=O)c1cc2c(=O)n3cccc(C)c3nc2n(Cc2ccncc2)c1=N	?	-1%	-8%	?
COc1cc(CN2CCC(CO)(CCOc3ccccc3)CC2)cc(OC)c1OC	5.9µM*	-2%	-4%	9%
Cc1ccc(CNc2oc(-c3ccco3)nc2S(=O)(=O)c2ccccc2)cc1	10µM*	-46%	-17%	?
C=CCOc1ccc(CNn2cn[nH]c2=S)cc1	37%	-5%	54%	94%
Cc1cc2oc(=O)cc(CN(Cc3ccccc3)Cc3ccccc3)c2cc1Cl	nt	nt	-2%	nt
CSc1ccc(-c2sc(Nc3ccccc3)n[n+]2-c2ccccc2)cc1	?	-2%	-23%	1.9µM*
Cc1cc(C)nc(Nc2ccccc2Cl)n1	45%	-8%	-19%	0%
CCOc1ccccc1NC(=O)CN(c1cc(C)cc(C)c1)S(=O)(=O)c1c(C)noc1C	nt	-6%	-5%	?
O=C(CCC1CCCCC1)Nc1ccccc1O	-61%	-11%	-6%	nt
SMILES	Pf growth 48h	SARS PLP yeast	AMA1-RON2 inh	Pf growth 96h
O=C(OCC(=O)N1CCOCC1)c1ccc(Cl)c(S(=O)(=O)N2CCc3ccccc32)c1	nt	-8%	-9%	nt
Oc1ccccc1CN1CCC(C(O)(c2ccccc2)c2ccccc2)CC1	7.4µM*	-2%	-2%	0%
NS(=O)(=O)c1ccc(CCNC(=O)CCCCCNc2nc(=S)[nH]c3ccccc23)cc1	-7%	-7%	nt	2.9µM*
O=C(CCn1nc(-c2ccccc2)c2ccccc2c1=O)Nc1cccnc1	-10%	0%	1%	51%
Cc1ccc(OCCCC(=O)NCc2ccco2)c(C)c1	4.1µM*	-1%	nt	11%
S=C(NCCc1ccccc1)Nc1ccccc1Cl	?	19%	8%	?
O=[N+]([O-])c1ccc(S(=O)(=O)NN=C2CCCCC2)cc1	nt	nt	73%	nt
Cc1cc(C)c(S(=O)(=O)NCc2cccnc2)cc1C	?	0%	-3%	12µM*
CCCCN(Cc1ccco1)C(=O)c1cc2c(=O)[nH]c3ccc(C)cc3c2s1	nt	6%	12%	4%
CNCCCOc1ccc2c(c1)CCC2	?	1%	-17%	11%[5.75 µM]
Cc1n[nH]c(C)c1CCN(C)Cc1cn(C)nc1-c1ccc2c(c1)OCCO2	28%	2%	-1%	1.3µM*
CCSc1nnc(-c2ccncc2)o1	11%	3%	-1%	75%
O=S(=O)(c1ccccc1)c1nc(-c2ccco2)oc1NCCN1CCOCC1	nt	11%	1%	30%
O=C(OCCN1CCCCC1)c1ccccc1F	-3%	2%	-13%	?
Cc1ccc(NC(=O)Nc2cccc([N+](=O)[O-])c2)nc1	83%	1%	-2%	?
COc1ccc(C(CCN2CCCC(C)C2)c2c(OC)cc(OC)c3c2OC(=O)CC3c2cc(OC)c(OC)c(OC)c2)cc1 (stereo not drawn)	12µM*	2%	-10%	10µM*
CC(Oc1cccc(F)c1)C(=O)Nc1ccc(N2CCOCC2)cc1 (stereo not drawn)	0%	-1%	-7%	-5%
CC(C(=O)O)n1ncc2ccccc2c1=O (stereo not drawn)	2.6µM*	1%	-10%	32%
Brc1c(CSc2nc3ccccc3s2)nc2ncccn12	3%	-48%	-7%	3.3µM*
O=C1C2CC=C(Cl)CC2C(=O)N1CCC[n+]1ccccc1 (stereo not drawn)	2%	-2%	8%	0%
COc1cccc(F)c1C(C[N+](=O)[O-])c1c(N)n(C)c(=O)n(C)c1=O (stereo not drawn)	?	-21%	-2%	13µM*
CCOC(=O)/C(C#N)=N\Nc1ccc(S(=O)(=O)Nc2nc(C)cc(C)n2)cc1	13%	?	-1%	4%
Cc1ccnc(NS(=O)(=O)c2ccc(NC(=O)C3CCCCC3C(=O)O)cc2)n1 (stereo not drawn)	27%	-1%	43%	2.9µM*
O=[N+]([O-])c1cccc(-c2cn3nc(-c4ccccc4)c(-c4ccccc4)nc3n2)c1	9.3µM*	-1%	9%	?
C[C@@H](C(=O)NC1CCN(Cc2ccccc2)CC1)N1C(=O)N2CCc3c([nH]c4ccccc34)[C@@]2(C)C1=O	-12%	-2%	-10%	?
CC(C)C(=O)Nc1nnc(SCC(=O)NC2CC2)s1	15%	1%	8%	5.2µM*
Cn1ncc2c(Nc3ccccc3Cl)nc(Nc3ccccc3Cl)nc21	7.4µM*	-2%	-13%	?
